Source: PubChem (National Center for Advancing Translational Sciences (NCATS))
Rows were chosen to be rich in hits. Some 6.5% of all compounds tested hit in one or more screens of this group.
IL-1B inflam inh: inflammasome signaling inhibition, IL-1 beta readout. actives 4.7% (n = 360,000). activity change, % at 57.5 µM. THP-1 LPS/ATP IL-1B secretion, AlphaLISA, 16 h; active compounds read low; in the data active = activity change below about -50%; inconclusive = mostly about -30% to -49%; also: % is scaled to controls: 0 for no effect and ±100 for the full control effect
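Secreted IL-1B measured by AlphaLISA bead assay after 16 h compound exposure of THP-1 cells; compounds (final up to 57.5 uM) added 1 h before LPS (250 ng/mL) and ATP (1.25 mM) stimulation; lower signal means less secretion.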
HepG2 viability: counter-screen for TGF-b inhibitors: cytotoxicity in HepG2 cells | HepG2 CAGA-GFP viability, ATP luminescence, 18 h | Potency, µM (top dose mostly 46.1 µM), inactives show at the highest dose activity change, negative = cytotoxicity, usual class: cytotoxic | actives 0.76% (n = 410,000) | AID 588856; also: potency is read from the fitted curve at half-maximal effect
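CellTiter-Glo luminescence gave cytotoxicity after 18 hours at 37 degrees C. The cells were HepG2 CAGA-GFP in 1% FBS DMEM, stimulated with 500 pg/mL TGF-beta after compound addition. %Activity was normalised to no-cell wells (complete cell-killing) and DMSO (no toxicity), and curves were fitted and classified.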
TGFb SMAD3 inh: TGF-b pathway inhibition. HepG2 CAGA-GFP TGF-b/SMAD3 reporter, GFP fluorescence, 18 h; TGF-beta stimulated, 500 pg/mL final. Potency, µM (highest dose often 46.1 µM), without a hit: at the top dose activity, negative = inhibition, usual class: inhibitors. actives 1.2% (n = 410,000). AID 588855; also: potency is read from the fitted curve at half-maximal effect; % is scaled to controls: 0 for no effect and ±100 for the full control effect; nearly all actives have a fitted effect of over 65% in size
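Read-out: total well GFP (ex488/em500-530) summed from mean per-cell fluorescence. Cells: HEPG2 CAGA-GFP, 1% FBS DMEM, 18 h at 37 degrees C with 500 pg/mL final TGF-beta. Unstimulated wells served as the full-inhibition control; stimulated DMSO wells = 0%.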
HT1080-NT tox: kills 2HG-producing HT-1080-NT fibrosarcoma cells. HT-1080-NT fibrosarcoma viability, CellTiter-Glo ATP luminescence, 48 h. Potency, µM (series often up to 46.1 µM), for inactives: at the top dose activity, negative = less viability, actives largely listed as cytotoxic. actives 1.6% (n = 360,000);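 also: NT is the 2HG producing partner of a matched IDH1 knockdown line; potency is read from the fitted curve at half-maximal effect; 0% = DMSO-treated cells and -100% = media-only wells without cells; nearly all actives have a fitted effect of over 55% in size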
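Viability by CellTiter-Glo luminescence after 48 h compound exposure at 37C of HT-1080-NT cells (750/well, RPMI, 5% FBS). % activity scaled between DMSO wells and medium-only wells, then curve-fitted and categorized by curve class.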
HT1080 IDH1KD tx: HT-1080 IDH1 knockdown cell toxicity (counter line). actives 2% (n = 360,000). Potency, µM (doses to about 46.1 µM), inactives show at the highest dose activity, negative = toxicity, hits mostly cytotoxic. HT-1080 IDH1 knockdown viability, ATP luminescence, 48 h;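 also: potency is read from the fitted curve at half-maximal effect; 0% = DMSO wells and -100% = cell-free medium wells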
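Knockdown cells (IDH1KD HT-1080) received compounds 2 h after plating at 750 cells/well and were kept 48 h at 37 °C in 5% FBS RPMI. A CellTiter-Glo luminescence read gave % activity for curve fitting.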
Giardia kill: kills Giardia lamblia. Giardia lamblia trophozoite viability. activity change, % at 7.66 µM, hits read low. actives 0.15% (n = 340,000); in the data active = activity change below about -80%; inconclusive = between about -30% and that limit;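 also: parasites exposed to compound for two days anaerobically before the ATP read; % is scaled to controls: 0 for no effect and ±100 for the full control effect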
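ATP-content bioluminescence gauges trophozoite survival. Cells (100/well) receive compound and incubate anaerobically for 48 hrs at 37 deg C; detection reagent follows for 15-30 min at room temperature.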
* marks the source's active call; other numbers are inactive results; ? = inconclusive; . = no result given. Unless noted, calls follow the shape of the dose curve; as a rule, active = well fitted curve in the direction sought with a large enough effect; inconclusive = small, poorly fitted or top-dose-only effect, or another doubt; inactive = no such curve, though single readings can be large; an effect the other way counts as inactive or inconclusive.

SMILES	IL-1B inflam inh	HepG2 viability	TGFb SMAD3 inh	HT1080-NT tox	HT1080 IDH1KD tx	Giardia kill
Cc1ccc(N(C(=O)c2sc(C)nc2C)C(C(=O)NCc2ccco2)c2ccccc2)cc1 (configuration not stated)	-54.5*	-11.6%	0.2%	0.0%	0.0%	0.7
Cc1ccc(/C=C/C(=O)NC2CCCCCCC2)o1	-103.9*	-28.4%	?	-2.3%	?	-7.1
C#CCN(C)Cc1ccccc1	-18.0	-1.6%	3.0%	-21.3%	-5.3%	-0.3
CCOC(=O)C1=C(N)Oc2ccc3ccccc3c2C1c1cccc(O)c1 (configuration not stated)	-12.8	-92.7%	11.2µM*	-4.0%	-16.5%	-0.2
OC(CN1CCc2ccccc2C1)c1ccccc1 (configuration not stated)	40.0	0.7%	-4.3%	1.7%	1.3%	10.5
C=CCOc1ccc2nc(NC(=O)OC)[nH]c2c1	40.9	10.4%	-0.9%	?	1.84µM*	-19.3
O=C(NNC1=C(C(=O)C(F)(F)F)CCC1)c1cccc(O)c1	19.8	-11.9%	-15.8%	?	18.4µM*	9.2
COc1ccc(C(C)=O)cc1CSCCC(=O)O	-2.6	-13.7%	13.9%	15.5%	2.7%	-1.2
CCOc1ccccc1NS(=O)(=O)c1ccc2[nH]c(=O)ccc2c1	-4.7	-19.3%	-9.4%	-1.2%	-7.3%	13.8
COc1cccc(S(=O)(=O)NCc2ccc(C(=O)N3CCN(Cc4ccccc4)CC3)cc2)c1	-67.4*	-12.9%	0.0%	-8.6%	-22.8%	15.9
COc1cc(OC)c(NC(=O)CC(C)S(=O)(=O)c2ccc3c(c2)NC(=O)CO3)cc1Cl (configuration not stated)	.	7.0%	-5.2%	.	.	.
Cc1ccc(NC(=O)CN(c2ccc(Cl)cc2)S(=O)(=O)c2cc([N+](=O)[O-])ccc2Cl)c(C)c1	-79.4*	-22.9%	1.7%	?	-23.2%	18.1
CCNC(=O)c1ccc(NC(=O)CC2SC(N3CCCC3)=NC2=O)cc1 (configuration not stated)	11.4	-9.4%	23.4%	-0.4%	1.1%	6.8
Cc1cc2c3c(c1C)C1(C(=O)N3C(C)(C)CC2C)C(C#N)=C(N)Oc2cc(O)ccc21 (configuration not stated)	-61.9*	-38.7%	?	?	?	-7.1
CC(=O)N(C(C)=O)N1C(=O)C2C3c4ccccc4C(c4ccccc43)C2C1=O (configuration not stated)	-10.3	-21.2%	?	20.6µM*	13µM*	1.8
COc1cc(CNCc2ccccn2)ccc1OCc1c(Cl)cccc1Cl	?	-35.1%	?	?	?	7.5
O=C(NCCCN1CCN(c2ccccc2F)CC1)c1ccc2nc(CCc3ccccc3)oc2c1	.	11.2µM*	?	.	.	.
Cc1cc(O)c(C(=O)/C=C/c2ccc(Cl)cc2)c(=O)o1	?	-30.3%	-3.7%	-0.5%	7.0%	-29.0
CCN(C[C@H]1N[C@@](Cc2ccccc2)(C(=O)OC)[C@H]2C(=O)N(Cc3ccccc3)C(=O)[C@@H]12)C(C)=O	-86.3*	0.7%	2.2%	19.6%	10.1%	22.1
S=c1[nH]cnc2scc(-c3ccc(Br)cc3)c12	-18.3	-23.1%	-8.5%	20.6µM*	13µM*	11.5
CCCCCC(=O)N1C[C@@H](O)[C@H](n2cc(-c3ccc(F)cc3)nn2)C[C@@H]1c1ccc(C)cc1	-16.3	-30.7%	17.8µM*	-5.4%	-11.1%	.
